Source: PubChem
TROY signal inh = TROY signaling inhibition; Q293 LMP1-TROYcd NF-kB luciferase reporter, 4 h; hit rate 0.98% among 360,000; inhibition, % at 10 µM;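 active means compounds whose plate-normalised and pattern-corrected inhibition of the luciferase reporter signal at the single screening dose is 50% or more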
LGR2 antag = Drosophila LGR2 receptor signaling inhibition; HEK293 LGR2, CRE-luciferase, bursicon-stimulated, 4 h; inhibition, % at 9.99 µM; hit rate 0.35% among 380,000;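 active means drop in luminescence signal, shown as inhibition above about 50% in the replicate tests, limit read from the data, passing the limit was not always enough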;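 further: agonist challenge used bursicon conditioned medium at about half maximal strength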
TWEAK Fn14 block = TWEAK-Fn14 signaling inhibition. hit rate 2% among 360,000. inhibition, % at 10 µM. TWEAK-stimulated Fn14 reporter cells, luciferase luminescence, 8 h; in the data active means inhibition above about 50%
LMP1 NFkB inh = inhibitors of Epstein-Barr LMP1-induced NF-kappaB reporter | LMP1-induced NF-kappaB luciferase reporter cells, luminescence | inhibition, % at 12.5 µM | hit rate 0.69% among 350,000; in the data active means inhibition above about 41%;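 further: 0% = neutral control wells and 100% = reference inhibitor control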
HSF1 activator = increases HSF-1 driven luciferase reporter signal. AID 504408. hit rate 1.7% among 300,000. activation, % at 9 µM. NIH3T3-HGL HSF-1 luciferase reporter, MG132, 8 h; 100% = twice DMSO control signal;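 active means mean replicate activation of at least 50% with a set share of replicates each reaching 50%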;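 further: 0% = median of the neutral control wells and 100% = twice that signal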
HSF1 inh = HSF1 inhibition | NIH3T3-HGL HSE-luciferase, MG132-induced, luminescence 8 h; hits give low values | activity change, negative = inhibition, % at 7.5 µM (by protocol) | hit rate 0.77% among 300,000 | AID 2098;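 active means more than half of replicate wells show activity change below -50%, luminescence cut by over half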;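 further: luciferase reports HSF-1 transcriptional activity via heat shock element; 0% = median of DMSO wells and -100% = zero luminescence signal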
* = called active by the depositor; ? = inconclusive; . = no result given. Most compounds without a hit are left out; they make up all but 3.6% or so of the library.

SMILES	TROY signal inh	LGR2 antag	TWEAK Fn14 block	LMP1 NFkB inh	HSF1 activator	HSF1 inh
Cc1ccc(O)c(-c2cc(-c3ccccc3C)[nH]n2)c1	-51	.	-8	-4	162*	123
O=C(CC1CC1)N1CC2(C1)[C@H](c1ccccc1)[C@@H](CO)N2Cc1cccc(F)c1	.	14	.	.	.	.
O=C(/C(=C/O)N=Nc1cccc(C(F)(F)F)c1)c1ccccc1	19	-30	-3	0	3	0
Cc1nn(Cc2ccccc2Cl)c(Cl)c1C(=O)NCCc1ccccc1	-35	-70	1	-31	61*	41
COc1ccc(-c2cc3nc4n(c(=O)c3s2)CCC4)cc1	62*	87*	95*	52*	14	-5
Nc1c(C(=O)c2ccc(Cl)cc2)sc2nsc(SCCN3CCOCC3)c12	9	.	4	5	20	5
CCOc1ccc2sc(NS(=O)(=O)c3ccc(OC)c(OC)c3)nc2c1	-5	.	1	-7	64*	32
Cc1ccc(C(=O)O/N=C(\N)c2nonc2N)cc1	66*	78*	55*	-25	36	13
COc1cccc(/C=N/NC(=O)CC2C(=O)NN=C2C)c1OC (stereo unspecified)	-27	.	10	0	6	0
Cc1nc(-c2ccc3c(c2)OCCCO3)cs1	-25	.	-14	-35	?	30
CCCNC(=O)Nc1ccc2c(c1)C(=O)N(C)[C@H]1CC[C@@H](CC(=O)NCCCN(C)C)O[C@H]1CO2	.	-11	.	.	.	.
Cc1csc(-c2cc(C(=O)NCc3cc(C(F)(F)F)cc(C(F)(F)F)c3)n[nH]2)c1	52*	18	-80	.	.	.
O=C1O/C(=C/c2ccccc2)c2ccccc21	-36	-15	-29	6	36	30
CCCNC(=O)C[C@H]1CC[C@H]2[C@@H](COc3ccc(NC(=O)c4cccc(OC)c4)cc3C(=O)N2C)O1	.	-1	.	.	.	.
CCn1nc([N+](=O)[O-])c(C(C#N)c2nc3ccccc3n2C)c(Cl)c1=O (stereo unspecified)	9	3	69*	1	-6	5
O=[N+]([O-])c1ccc(-c2nc(-c3ccncc3)no2)cc1	-36	-61	-24	-11	65*	31
Cc1cc(/C=N/Nc2ncnc(N)c2[N+](=O)[O-])c(C)n1-c1ccccc1	83*	79*	98*	78*	.	.
Cc1ncoc1C(=O)Nc1ccc(Oc2ccccc2)cc1	-16	.	-5	-6	52*	28
COc1ccc(OC)c(C(C[N+](=O)[O-])c2c(C)cc3ccccn23)c1 (stereo unspecified)	1	23	23	-1	112*	88
O=C(Cn1c2ccccc2c(=O)c2ccccc21)N/N=C/c1cc([N+](=O)[O-])ccc1N1CCCCCC1	5	.	1	20	-18	-22
CC(C)CC#Cc1ccc([C@@H]2[C@@H](CO)N3C(=O)CN(S(=O)(=O)c4cccc(F)c4)C[C@H]23)cc1	.	13	.	.	.	.
COc1ccc(NC(=O)C2Cc3ccccc3C(=O)O2)cc1 (stereo unspecified)	-54	-11	-7	0	-76	-71*
Cc1cc(C(=O)N/N=C/c2sc(N3CCOCC3)nc2-c2ccccc2)c(C)o1	2	-5	6	41*	28	11
Cc1cc(C)cc(NC(=O)Cc2ccc(-n3cccc3)cc2)c1	7	-3	-9	-6	19	-3
CC(C)NC(=O)Nc1ccc2c(c1)C(=O)N([C@@H](C)CO)C[C@@H](C)[C@@H](CN(C)C(=O)Nc1ccc3c(c1)OCO3)OCCCC[C@@H](C)O2	.	3	.	.	.	.
SMILES	TROY signal inh	LGR2 antag	TWEAK Fn14 block	LMP1 NFkB inh	HSF1 activator	HSF1 inh
CCc1nnc(NC(=O)c2ccc(OC)cc2OC)s1	22	.	74*	16	24	16
CCOC(=O)C1CCN(C(=O)CNC(=O)OC(C)(C)C)CC1	3	-3	-2	43*	3	-1
COc1ccccc1CNC(=O)N1CCN(c2ccccc2C)CC1	-4	1	12	-5	-78	-72*
CCN(Cc1cc(=O)n2ccsc2n1)c1cccc2ccccc12	64*	29	97*	-3	15	-7
COCC(=O)N(C)C[C@H]1Oc2cc(-c3ccncc3)ccc2S(=O)(=O)N([C@H](C)CO)C[C@H]1C	.	-7	.	.	.	.
Nc1nc(CCl)nc(Nc2ccc3ccccc3c2)n1	-27	-100	16	-4	111*	80
CC(=O)c1ccc(-n2c(C)ccc2-c2ccccc2)cc1	37	.	82*	0	35	26
C/C(N=Nc1nc2ccccc2s1)=N\Nc1ccccc1O	7	-7	80*	3	-38	-22
CN(C)c1cccc(C(=O)OCCNC(=O)c2cccc(S(=O)(=O)N3CCOCC3)c2)c1	4	1	11	18	59*	28
C[C@H](CO)N1C[C@H](C)[C@H](CN(C)C(=O)c2cccnc2)Oc2cc(C3=CCCC3)ccc2S1(=O)=O	.	5	.	.	.	.
Cc1cc(NC(=O)CSc2nc3c(sc4ccccc43)c(=O)n2CCc2ccccc2)n[nH]1	-32	.	0	-18	37	39
COc1ccc(/C=N/N=C/c2ccc(OC)c(OC)c2)cc1OC	-7	.	-13	44*	-3	-4
CC(=O)Nc1ccc(-c2csc(Nc3cc(C)ccn3)n2)cc1	30	-15	50*	-4	18	-5
CC=Cc1ccc2n(c1=O)C[C@H]1[C@H](CO)[C@@H](C(=O)NCC3CC3)N(C(C)=O)[C@@H]21 (mixture of isomers)	.	-10	.	.	.	.
COCC(C)n1c(C)cc(C(=O)COC(=O)c2cc(=O)[nH]c3ccccc23)c1C (stereo unspecified)	83*	3	88*	25	.	.
NNC(=O)c1snnc1-c1ccccc1	-2	-6	-22	1	-4	-3
O=C(N[C@H]1CC[C@@H](CCNS(=O)(=O)c2ccc(F)cc2)O[C@H]1CO)C1CCCC1	.	-9	.	.	.	.
CCN(CC)CCn1c(=O)n(-c2ccc(Cl)cc2)c(=O)c2c3c(sc21)CN(C)CC3	-36	-15	-8	-10	1	6
O=C(COc1ccccc1-c1ccccc1)N/N=C/c1cccc2ccccc12	28	.	18	7	-14	-20
COc1ccc(C(=O)NCCCCc2ccccc2)cc1	-40	-22	2	.	19	-9
CCC(C)(C)c1ccc(OC(=O)c2cccnc2Cl)cc1	-37	-31	-16	-7	59*	24
Cc1ccc(-c2nnn(CC(=O)N(c3ccc(F)cc3)C(C(=O)NC3CCCC3)c3ccncc3)n2)o1 (stereo unspecified)	9	-8	44	2	2	-4
